Most compounds without a hit are left out; they make up all but 13% or so of the library.
WT yeast gro inh = growth inhibition of WT yeast, mitochondrial fusion screen. mitochondrial fusion phenotypic screen, WT strain. inhibition, % at 10 µM. 2.1% of 190,000 active. AID 1362; in the data active = inhibition above about 58%; tested in S. cerevisiae
CHOP inhibitor = CHOP inhibition in unfolded protein response; inhibition, % at 10 µM; 3.8% of 220,000 active; AID 2732; CHO-K1 CHOP-promoter luciferase, tunicamycin-induced, 15-18 h;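 active = compounds that reduced the stress-induced luciferase reporter signal by more than about 70% of percent inhibition, limit read from the data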;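 also: 0% = tunicamycin plus vehicle and 100% = wells without tunicamycin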
RAM network inh = inhibitors of the yeast RAM network | S. cerevisiae dse1pr::URA3 reporter, 5-FOA growth OD615, 2 d; analog-sensitive cbk1-as2 kinase mutant strain | inhibition, % at 50 µM | 1.8% of 190,000 active | AID 868;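 active = inhibition above a set limit, 3 SD over mean compound inhibition, cut at about 8.4% in these data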;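 also: 0% = DMSO-only wells with no growth and 100% = 10 µM 1-NA-PP1 full growth; inhibition rescues growth on 5-FOA so higher OD means more RAM inhibition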
Lmaj promast = inhibitors of Leishmania major promastigote growth; AID 1063; Leishmania major promastigotes, resazurin fluorescence viability; 9% of 200,000 active; inhibition, % at 10 µM; in the data active = inhibition above about 50%;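 also: promastigotes grown with compound for 44 hours at 28 °C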
Starred values were filed as active, the others as inactive; / = no result shown.

SMILES | WT yeast gro inh | CHOP inhibitor | RAM network inh | Lmaj promast
CCOC(=O)CSc1ccc(S(=O)(=O)N2CCC(C)CC2)cc1[N+](=O)[O-] | 5.7 | 61.4 | 10.6* | -4.8
COC(=O)/C(C#N)=C/c1c(Oc2cccc(C)c2C)nc2ccccn2c1=O | / | 86.4* | / | /
Cc1ccc2nc3c(cc(C(N)=S)c(=N)n3CCCOC(C)C)c(=O)n2c1 | 11.6 | -6.4 | -0.1 | 85.7*
CCN1CC(C)C(O)(c2ccccc2)CC1C (centres undefined) | -6.5 | 6.0 | -0.1 | 79.3*
CCOc1cccc(/C=N/NC(=O)c2cc(-c3cccn3C)n[nH]2)c1O | -5.5 | 60.3 | 2.6 | 98.2*
CN(C(=S)NC(=O)Cc1ccccc1)c1ccccc1 | -14.2 | -22.7 | -0.1 | -4.5
CC(C)CNC(=S)N1CCC(NC(=O)c2ccco2)CC1 | 2.0 | 1.4 | 1.1 | 9.6
Cc1cc(C)cc(NC(=O)C2CCCN(c3nc(C)cc(C)n3)C2)c1 (centres undefined) | 5.3 | 70.4* | 5.2 | -3.2
O=C(NC1CC1)c1ccc(C2SCC(=O)N2Cc2ccccc2)cc1 (centres undefined) | -17.0 | 25.1 | 2.4 | 2.4
CCN(CC(=O)NC1CCCCCC1)S(=O)(=O)c1ccccc1 | 7.8 | 11.6 | -0.4 | 1.5
Cc1ccccc1-n1c(C)nnc1SCC(=O)NNC(=O)c1ccccc1 | 9.4 | 8.7 | 0.2 | -7.5
c1ccc(CNc2nc(N3CCN(Cc4ccccc4)CC3)nc3ccccc23)cc1 | / | 69.5 | / | /
CC(=O)c1ccc(NS(=O)(=O)c2ccc(C)cc2)cc1 | 19.4 | 24.2 | -0.4 | -4.4
COC(=O)[C@@H]1[C@@H](C#N)C2(c3ccccc3-c3ccccc32)N(c2ccc(Cl)cc2)N1C#N | 73.6* | 82.0* | 4.3 | -1.5
Cc1c(C(=O)C(=O)NCc2ccco2)c2ccccc2n1C | -14.3 | 10.6 | -0.4 | 0.0
COc1ccc(CSCC(=O)N/N=C/c2ccccc2O)cc1 | 10.7 | 35.5 | -0.5 | 67.8*
COC(=O)c1ccc(Oc2nc3c(c(=O)n(C)c(=O)n3C)n2CCC(C)C)cc1 | -16.6 | 75.4* | 6.4 | -2.5
FC(F)(F)c1cccc(N2Cc3ccccc3C2)c1 | 18.9 | 48.9 | 1.7 | -5.5
O=C(Cn1c(O)c(/C=C2\C=Nc3ccccc32)sc1=O)Nc1ccc2c(c1)OCO2 | 5.4 | 4.7 | 5.5 | -3.1
O=C(c1ccccc1)N1CCN(S(=O)(=O)c2cccc(NS(=O)(=O)c3ccccc3)c2)CC1 | -1.7 | -7.9 | 3.6 | 1.5
CC(C)(C)c1ccccc1OCCN1CCCC1 | 2.4 | 15.4 | -0.5 | 89.7*
O=C(NCCc1ccccc1)C(=O)N/N=C/c1ccc2c(c1)OCO2 | 2.5 | 94.6* | 3.5 | -3.2
OCCNCCNCc1ccc(-c2ccccc2)cc1 | 3.1 | 8.3 | -0.2 | 100.5*
COc1ccc(NC(=O)c2sc3cc(C(F)(F)F)cnc3c2-c2cccs2)cc1 | 2.1 | -9.2 | 6.8 | 9.0
CCOc1cc(NC(=O)c2cccs2)c(OCC)cc1NC(=O)c1ccccn1 | 0.9 | -21.4 | 3.2 | -1.3
SMILES | WT yeast gro inh | CHOP inhibitor | RAM network inh | Lmaj promast
CN(Cc1ccccc1)C(=O)CSc1nc2cc(C(=O)N3CCC(C(N)=O)CC3)ccc2c(=O)n1-c1ccccc1 | / | -21.1 | / | /
COc1ccccc1/C(C)=N/NC(=S)NCc1ccccc1 | 65.2* | 24.3 | -1.1 | 3.1
COCCCN1CN(S(=O)(=O)c2ccc(Cl)cc2)c2nc3ccccc3nc21 | 0.4 | 93.0* | 3.6 | 59.2*
Nc1nc(-c2ccccc2)cn1/N=C/c1ccccc1 | / | -31.0 | / | /
CCOC(=O)C1CC(c2ccccc2)=NNC1=O (centres undefined) | 2.4 | -2.1 | 0.2 | -7.7
Cc1cc(C)c(S(=O)(=O)N2CCN(C(=O)N(C)C)CC2)c(C)c1 | -8.6 | -14.2 | 0.4 | -3.4
Cc1cc(N2CCN(c3ccccc3)CC2)nc(NCc2ccccc2)n1 | 39.9 | 87.8* | 1.6 | 28.6
Cc1cc(Cl)c(OCCCNCc2ccccc2)c(Br)c1 | -14.4 | -27.9 | 0.0 | 84.1*
O=C(c1cc(-c2ccccc2)on1)N1CCN(Cc2ccc3c(c2)OCO3)CC1 | -16.2 | 17.3 | 0.3 | 90.1*
COc1cccc(C2C3=C(CC(C)(C)CC3=O)Nc3cc4c(cc32)OCO4)c1 (centres undefined) | -5.7 | 12.8 | 3.0 | 100.0*
CCCCN1CCC(n2c(=O)[nH]c3ccccc32)CC1 | / | -1.4 | / | /
CCCCCCC1CCC(C(=O)N2CCOCC2)CC1 (centres undefined) | 16.6 | -25.6 | -1.1 | -2.1
N#C/C(=N\Nc1cccc2ccccc12)c1nnc2n1CCCCC2 | 4.1 | -10.1 | 3.6 | -1.2
COc1ccccc1/C=N/N1C(=O)C(CC(=O)Nc2ccc([N+](=O)[O-])cc2OC)SC1=Nc1cccc(C)c1C (centres undefined) | -27.9 | 13.7 | 10.5* | 25.2
CC(=O)c1ccc(Nc2c3c(nc4ccccc24)CCCC3)cc1 | / | 6.9 | / | /
O=[N+]([O-])c1ccc(/C=N/n2c(-c3cccnc3)n[nH]c2=S)cc1 | -6.4 | -12.2 | 3.0 | -3.0
COc1ccc(NC(=O)CSc2nc3ccccc3c(=O)n2CCCN2CCC(C)CC2)c(OC)c1 | 9.7 | 20.5 | 0.8 | 55.2*
CCOc1cc(C(=O)NCCCn2ccnc2)cc(OCC)c1OCC | -11.0 | 29.9 | 0.0 | 54.2*
